# From PubChem BioAssay AID686978 (National Center for Advancing Translational Sciences (NCATS), 2013)
# Among all 420,000 compounds or so, about 64,000 (15%) were called active. Not shown: some 27% with an inconclusive outcome. Calls come from the whole dose curve; as a rule, active = well fitted inhibition curve with a large enough effect; inconclusive = small, poorly fitted or top-dose-only effect; inactive = flat fitted curve, though single readings scatter. Not all results are given here.
# Assay: qHTS for Inhibitors of human tyrosyl-DNA phosphodiesterase 1 (TDP1): qHTS in cells in absence of CPT; note: nearly all actives have a fitted effect of over 55% in size
# Conditions: DT40 Tdp1-/- hTDP1 cells, no CPT, ATP luminescence, 48 h; activity change, negative = growth inhibition: at 46.2 µM (top of the series)
# Method in brief: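 No-CPT arm: Tdp1-/-;hTDP1 DT40 cells (400/well) plus compounds, incubated ≥48 hr at 37 °C. Readout CellTiter-Glo luminescence.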
# % is set by controls: 0 for no effect and ±100 for the full control effect; potency is the fitted concentration of half-maximal effect.
Compound,"activity change, negative = growth inhibition",Potency
Cc1nc2cc3c(cc2s1)OCO3,-7.5% (inactive),–
CCCn1c(SCC(=O)c2ccc3c(c2)OCCO3)nnc1C(C)C,–,20.6 µM (active)
COc1ccccc1N1CCN(C(=O)Cn2nnc(-c3cccs3)n2)CC1,-19.7% (inactive),–
Cc1ccc(C(=O)NCCN2CCOCC2)cc1C,-4.96% (inactive),–
CCN(CC)C(=O)CS(=O)CC(=O)Nc1cc(OCCOC)c(Cl)cc1Cl (stereo unspecified),-3.24% (inactive),–
CCn1ccnc1CNC(=O)CC1C(=O)NCCN1CCCc1ccccc1 (stereo unspecified),9.87% (inactive),–
Cc1cc(-c2n[nH]c(=S)n2/N=C/c2ccco2)n[nH]1,13.9% (inactive),–
CCN(c1ccccc1)S(=O)(=O)c1ccc(N)cc1,-11.5% (inactive),–
O=C(COc1ncnc2ccccc12)NC(=O)NCc1ccccc1,0.729% (inactive),–
Cc1ccc(OCC(=O)Nc2ccc(NC(=O)c3cccs3)cc2)c(C)c1,-29.3% (inactive),–
Cc1ccc(C(=O)/C=C/c2c(C)nn(-c3ccccc3)c2Cl)cc1,–,20.6 µM (active)
O=C(CCS(=O)(=O)c1ccccc1)NC1CCCC1,–,inactive
CCOC(=O)CN1C(=O)C(O)(CC(=O)c2ccccn2)c2ccccc21 (stereo unspecified),–,4.11 µM (active)
CCCCc1ccc(S(=O)(=O)NC(=O)C2(C)CCN2C(=O)c2ccccc2)cc1 (stereo unspecified),-2.64% (inactive),–
c1cc(-n2cnnn2)ccc1NC1=NCCC1,1.89% (inactive),–
CCOc1ccc(C(=O)Nc2nccs2)cc1[N+](=O)[O-],0.0318% (inactive),–
COc1ccc(CNC(=O)CSc2nc3ccccc3nc2Cc2ccccc2)cc1,-25.4% (inactive),–
Cn1c(SCC(=O)Nc2ccc(Cl)cc2)nc(O)cc1=O,-3.9% (inactive),–
CCC(CC)C(=O)Nc1cc(C(=O)OC)cc(C(=O)OC)c1,-12.8% (inactive),–
Cc1ccc(S(=O)(=O)NCCCn2ccnc2)cc1C(=O)NC(C)C,-5.17% (inactive),–
Cc1oc(-c2ccccc2F)nc1CS(=O)(=O)CC(=O)NCCCN(C)C1CCCCC1,-9.36% (inactive),–
CSc1ccc(CN(C)CC(=O)NCc2ccc(F)cc2)cc1,-14.6% (inactive),–
Cc1ccc(C)c(S(=O)(=O)N2CC(=O)Nc3ccccc32)c1,-8.66% (inactive),–
O=S(=O)(c1ccc(Br)cc1)N1CCC(c2nc3ccccc3[nH]2)CC1,–,20.6 µM (active)
Cc1ccccc1C(=O)NNC(=O)CN1C(=O)c2ccccc2C1=O,16.1% (inactive),–
COC(=O)c1ccc2nc(-c3ccc(F)cc3)c(Cc3ccc(C)cc3)n2c1,-27.5% (inactive),–

Compound,"activity change, negative = growth inhibition",Potency
CCOC(=O)c1c(NC(=O)COc2cc(C)ccc2C(C)C)sc(C)c1C,-16.8% (inactive),–
COc1ccc(NC(=O)CN2C(=O)NC(C)(c3ccccc3)C2=O)cn1 (stereo unspecified),5.71% (inactive),–
CCSC1=NCCN1S(=O)(=O)c1ccc(F)cc1,-3.64% (inactive),–
CCn1c(SCC(=O)NC2CCCC2)nnc1-c1ccoc1C,-5.53% (inactive),–
Cc1ccc2c(CSc3nncs3)cc(=O)oc2c1,-5.24% (inactive),–
CC1CCN(S(=O)(=O)c2ccc3c(c2)n(C)c(=O)n3C)CC1,9.76% (inactive),–
O=C(NCCS(=O)(=O)c1ccc(Br)cc1)c1ccccc1Cl,-2.05% (inactive),–
COc1ccc(-c2cc(NC(C)=O)c3ncc(-c4cc(OC)c(OC)c(OC)c4)n3c2)cn1,–,2.91 µM (active)
CCc1ccc(NC(=O)c2sc3nc4c(cc3c2N)CN(CC)CC4)cc1,–,18.4 µM (active)
CCOC(=O)CSc1nnc(-c2cccc(Br)c2)o1,-1.45% (inactive),–
Cc1nonc1NC(=O)c1oc2ccccc2c1C,15.9% (inactive),–
COc1cc(C(=O)NCCS(=O)(=O)N2CCN(c3ccccc3)CC2)cc(OC)c1OC,–,20.6 µM (active)
CCOc1ccc(C(=O)NCCCN2CCCC2=O)cc1,-1.06% (inactive),–
CCCNC(=O)c1c(N)n(-c2ccc(S(N)(=O)=O)cc2)c2nc3ccccc3nc12,-11.3% (inactive),–
CN1C2CCC1CC(NC(=O)c1ccc([N+](=O)[O-])cc1)C2 (stereo unspecified),-21.8% (inactive),–
O=C(O)c1ccc(S(=O)(=O)c2ccccc2)s1,-10.8% (inactive),–
COc1ccc(N2C(=O)CCC(C(=O)N(C)C3CCCCC3)C2c2ccc(OC)c(OC)c2)cc1 (stereo unspecified),-18% (inactive),–
Cc1ccc(S(=O)(=O)N2CCC(=O)N([C@H](COCc3ccccc3)Cc3ccccc3)CC2)cc1,–,18.4 µM (active)
CCOC(=O)C1CCN(Cc2nnc(-c3cccc(Br)c3)o2)CC1,-4.65% (inactive),–
Cc1c(CCC(=O)O)c(=O)oc2cc(OCc3ccc(Br)cc3)ccc12,17% (inactive),–
Cc1cccc(NC(=O)Cc2ccc(Br)cc2)n1,1.59% (inactive),–
CC(=O)c1cccc(NC(=O)c2cc(C)nn2-c2ccccc2)c1,-28.1% (inactive),–
O=C(Nc1cccc(F)c1)[C@@H]1CCCN1,7.69% (inactive),–
COc1cccc(NC(=O)c2nn(-c3ccc(OC)cc3OC)c(=O)c3ccccc23)c1,-1.05% (inactive),–
Cc1cccc(N2CCN(C(=O)CCn3c(=O)c4cccn4c4cccnc43)CC2C)c1 (stereo unspecified),–,3.66 µM (active)
